According to PubChem BioAssay AID651791 (National Center for Advancing Translational Sciences (NCATS), 2012):
Results filed as inconclusive are left out. Calls of active or inactive are those of the source. The call rests on the fitted dose curve; in most records, active means well fitted inhibition curve with a large enough effect; inconclusive means small, poorly fitted or top-dose-only effect; inactive means no such curve, though single readings can be large or run the other way.

Assay: InCell qHTS Assay for Inhibitors of the mTORC1 Signaling Pathway in MEF (Tsc2-/-, p53-/-) Cells: Hit Validation;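 further: phospho-S6 Ser235/236 signal normalized to propidium iodide cell count per well; nearly all actives have a fitted effect of over 75% in size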
Conditions: phospho-rpS6 immunofluorescence, 24 h; activity change, negative = inhibition: at 38.3 µM (top of the series)
Potency means the concentration at half of the fitted maximal effect.

| SMILES | activity change, negative = inhibition [%] | Potency |
| --- | --- | --- |
| CCOc1ccc(N(CC(=O)Nc2ccccc2CC)S(=O)(=O)c2c(C)noc2C)cc1 | -100 |  |
| O=C(CCn1cnc2onc(-c3ccc(F)cc3)c2c1=O)Nc1ccc(F)c(Cl)c1 | -100 |  |
| CCC(C)n1c(SCc2c(F)cccc2Cl)nc2ccsc2c1=O (configuration not stated) | -100 |  |
| O=C(CCCn1ccc2cc(S(=O)(=O)N3CCCC3)ccc21)NCc1ccc(Cl)cc1 | -100 |  |
| CCS(=O)(=O)c1ncc(Cl)c(C(=O)Nc2ccccc2)n1 |  | 2610 nM (active) |
| O=C(CCCn1c(=O)c2ccccc2n(Cc2cccc(Cl)c2)c1=O)NCCc1ccc(Cl)cc1 | -100 |  |
| COc1ccc2cc(CNc3ccccc3)c(=O)n(CC(=O)Nc3ccc(C)cc3C)c2c1 | -13.3 |  |
| Cc1cccc(CSCCNC(=O)CN(c2ccccc2)S(=O)(=O)N(C)C)c1 | -100 |  |
| Cc1ccc(N(CC(O)Cn2c3ccccc3c3ccccc32)S(=O)(=O)c2ccc(F)cc2)cc1 (configuration not stated) | -64.5 |  |
| COc1ccccc1NC(=O)c1sc(-c2ccc(Cl)cc2)cc1N | -100 |  |
| COc1ccccc1N1CCN(C(=O)c2cnc(N3CCCCC3)c3ccccc23)CC1 | -100 |  |
| Cc1oc2ccc(O)c(CN3CCCC(C)C3)c2c1C(=O)Nc1ccccc1 (configuration not stated) | -29.6 |  |
| COC(=O)c1ccc(Nc2nnc(-c3ccc(C)c(S(=O)(=O)N4CCN(C)CC4)c3)c3ccccc23)cc1 | -100 |  |
| Cc1cccc(-c2nc3c(cnn3-c3ccccc3)c(=O)n2-c2ccc(Br)cc2)c1 | -100 |  |
| CCOc1ccc(-n2c(C)nc3c(cnn3-c3ccc(C)cc3)c2=O)cc1 | -100 |  |
| Cc1ccc(CN2C(=O)c3ccccc3Sc3ccc(C(=O)NCCCN4CCOCC4)cc32)cc1 | -100 |  |
| O=c1oc2ccccc2cc1-c1cn2cc(Cc3ccccc3F)sc2n1 | -100 |  |
| COc1ccc(CCNC(=O)C(C)n2nc(C)c3sc4ccccc4c3c2=O)c(OC)c1 (configuration not stated) | -100 |  |
| Cc1ccccc1C(=O)N1CCN(CCc2ccccn2)CC1 | -100 |  |
| CCOc1cc(CNCCSc2nnnn2C)cc(Cl)c1OCc1ccc(Cl)cc1 | -100 |  |
| COc1cccc(C(=O)CC2(O)C(=O)N(Cc3ccccc3)c3ccccc32)c1 (configuration not stated) | -100 |  |
| CC(=O)Nc1ccc(NC(=O)c2nc(S(=O)(=O)Cc3ccc(F)cc3)ncc2Cl)cc1 |  | 3290 nM (active) |
